Compound activity: PubChem, Broad Institute
Rows were chosen to be rich in hits. Some 2.1% of all compounds tested hit in one or more screens of this group.
Shn3 3UTR inh = reduction of Shn3 3'UTR firefly luciferase signal, primary screen, Schnurri-3 inhibitor project, cell-based, Clone20 osteoblasts, set 2; Clone20 osteoblast Shn3 3'UTR firefly luciferase, 24 h; inhibition, % at 12.5 µM; actives 0.52% (n = 360,000);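 active means mean inhibition of at least 75% with every replicate also reaching 75%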;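 further: 0% = median of neutral control wells and 100% = pilot-screen positive control compound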
TRPM1 prom inh = inhibitors of MITF-dependent TRPM1 promoter reporter, primary screen, cell-based, SK-MEL-5, single point, luciferase. SK-MEL-5 TRPM1 promoter luciferase, 24 h. inhibition, % at 12.5 µM. actives 0.83% (n = 330,000);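 active means mean inhibition across replicates of 60% or more, whatever share of single replicates reaches that level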
PAX8 reporter = inhibitors of PAX8-driven TPO luciferase reporter, primary screen, RMG-I cells, single concentration. SteadyGlo, 24 h. inhibition, % at 12.6 µM. actives 1.2% (n = 360,000);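 active means mean replicate inhibition at least 60% with every replicate also reaching 60%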;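 further: luciferase light reporting Pax8 driven TPO promoter activity; plate controls were median of neutral control wells for no effect and mitoxantrone controls for full effect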
EBV LMP1 NFkB = EBV LMP1-driven NF-kappaB luciferase reporter inhibitors, primary screen, cell-based, luminescence, single point. LMP1-induced NF-kappaB luciferase reporter cells. inhibition, % at 12.5 µM. actives 0.69% (n = 350,000); in the data active means inhibition above about 41%;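 further: 0% = neutral control wells and 100% = reference inhibitor control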
aSyn 5UTR inh = MLPCN primary screen, SNCA 5' untranslated region. inhibition, % (tested at 7.5 µM). actives 0.82% (n = 300,000). alpha-synuclein 5'UTR reporter, inhibitor activity. AID 1813, 2009; in the data active means inhibition above about 60%;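 further: H4 neuroglioblastoma cells stably carrying SNCA 5'UTR luciferase fusion; 0% = DMSO wells and 100% = positive control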
An asterisk follows results filed as active; ! = a repeat was not active.

Screening CCOC(=O)c1ccc(NC(=O)c2ccccc2[N+](=O)[O-])cc1 returned Shn3 3UTR inh -23.5, TRPM1 prom inh -51.5, PAX8 reporter -59.0, EBV LMP1 NFkB -8.5 and aSyn 5UTR inh -75.8.
Screening O=C(NCc1ccco1)C1CC(=O)N(c2ccc(Cl)cc2)C1 (configuration not stated) returned Shn3 3UTR inh 12.8, TRPM1 prom inh 7.7, PAX8 reporter -1.6, EBV LMP1 NFkB -4.4 and aSyn 5UTR inh 0.4.
For C[C@@H]1CN([C@@H](C)CO)C(=O)c2cc(NC(=O)Cc3ccccc3)ccc2O[C@@H](C)CCCCO[C@@H]1CN(C)Cc1ccc(C(F)(F)F)cc1 the results were PAX8 reporter 96.6*.
Screening CCN(CC)S(=O)(=O)c1ccc(C)c(NC(=O)CNc2cccc(S(=O)(=O)N3CCCC3)c2)c1 returned Shn3 3UTR inh 65.0, TRPM1 prom inh 14.4, PAX8 reporter 20.3, EBV LMP1 NFkB 11.7 and aSyn 5UTR inh 14.3.
Screening Cc1nn2cc(-c3ccc(-c4ccccc4)cc3)nc2s1 returned Shn3 3UTR inh 0.4, TRPM1 prom inh -38.8, EBV LMP1 NFkB -7.3 and aSyn 5UTR inh 1.6.
c1ccc(-c2nnc(-c3ccccn3)s2)nc1 was read as Shn3 3UTR inh -1.5, TRPM1 prom inh 20.5, PAX8 reporter 1.3, EBV LMP1 NFkB 46.8* and aSyn 5UTR inh 78.4*.
For COC(=O)c1cc(NC(=O)/C=C/c2ccc3c(c2)OCO3)cc(C(=O)OC)c1 the results were Shn3 3UTR inh 22.3, TRPM1 prom inh -1.6, EBV LMP1 NFkB 3.7 and aSyn 5UTR inh 48.3.
`O=C(CCCN1C(=O)/C(=C/c2ccccc2Cl)SC1=S)NNC(=O)c1ccccc1Cl` gave Shn3 3UTR inh 11.0, TRPM1 prom inh 40.5, PAX8 reporter 12.2, EBV LMP1 NFkB 44.0* and aSyn 5UTR inh 100.3*.
Screening O=C(Nc1ccc(N2CCN(C(=O)c3ccccc3)CC2)cc1)c1ccc([N+](=O)[O-])o1 returned Shn3 3UTR inh 42.2, TRPM1 prom inh 91.1*, PAX8 reporter 100.1*, EBV LMP1 NFkB -18.5 and aSyn 5UTR inh -18.8.
For Cc1cc2sc3ccc(C#CC4(O)CCCCC4)cc3c(=O)c2cc1C the results were Shn3 3UTR inh 94.3*, TRPM1 prom inh 96.4*, PAX8 reporter 31.5, EBV LMP1 NFkB 77.6* and aSyn 5UTR inh 102.2*.
Cc1ccc(NC2=C(Cl)C(=O)c3ccccc3C2=O)cc1 was read as Shn3 3UTR inh -59.3, TRPM1 prom inh 103.5*, PAX8 reporter -89.4, EBV LMP1 NFkB -5.9 and aSyn 5UTR inh inconclusive.
Screening Cn1cc(/C=N/n2cnc3scc(-c4ccc(Cl)cc4)c3c2=O)c2ccccc21 returned Shn3 3UTR inh 26.1, TRPM1 prom inh 32.8, PAX8 reporter 64.8*, EBV LMP1 NFkB 12.3 and aSyn 5UTR inh 87.0*.
Screening C[C@H](O)C#Cc1ccc2c(c1)O[C@H](CN(C)Cc1ccc(-c3ccccc3)cc1)[C@@H](C)CN([C@@H](C)CO)S2(=O)=O returned PAX8 reporter 108.9*.
`Cc1ccc(C(C)C)c(OCc2nn(CC(=O)c3ccc(Cl)cc3)c3[n+]2CCCCC3)c1` gave Shn3 3UTR inh 48.6, TRPM1 prom inh 67.4*, PAX8 reporter 66.1*, EBV LMP1 NFkB -4.8 and aSyn 5UTR inh 10.1.
`Cc1ccc(-c2ccc([C@H]3[C@@H](CO)N4CCCCN(C(=O)Nc5cccc(F)c5)C[C@@H]34)cc2)cc1` gave PAX8 reporter 11.3.
For C[C@@H]1CN([C@H](C)CO)C(=O)c2cc(NC(=O)Nc3ccccc3)ccc2O[C@@H](C)CCCCO[C@H]1CN(C)Cc1ccc(Cl)c(Cl)c1 the results were PAX8 reporter 104.4*.
`C[C@H]1CN([C@@H](C)CO)C(=O)Cc2cc(NC(=O)Nc3ccc(C(F)(F)F)cc3)ccc2O[C@H]1CN(C)Cc1ccc(Cl)c(Cl)c1` gave PAX8 reporter 49.4.
Screening COc1ccc(CN(C(=O)CSc2nnc(-c3c[nH]c4ccccc34)o2)c2ccc(F)cc2)cc1OC returned Shn3 3UTR inh 80.3, TRPM1 prom inh -0.3, PAX8 reporter 81.2*, EBV LMP1 NFkB 36.0 and aSyn 5UTR inh -43.4.
For O=C1c2ccccc2C(=O)c2c1ccc(O)c2O the results were Shn3 3UTR inh -1.3, TRPM1 prom inh -1.2, PAX8 reporter -3.8 and EBV LMP1 NFkB -1.3.
For COc1cc(-c2ccc(=O)[nH]n2)ccc1OC(F)F the results were Shn3 3UTR inh -11.0, TRPM1 prom inh 42.0, PAX8 reporter -15.7, EBV LMP1 NFkB 10.4 and aSyn 5UTR inh 86.7*.
`Oc1ccccc1N=N/C(=N/Nc1ccccc1O)c1ccccc1` gave Shn3 3UTR inh -7.3, TRPM1 prom inh -2.8, PAX8 reporter 21.2, EBV LMP1 NFkB -2.5 and aSyn 5UTR inh 5.3.
N#CC(C#N)=C(Nc1ccc(F)cc1)SCc1cccc(F)c1 was read as Shn3 3UTR inh 45.7, TRPM1 prom inh 51.9, PAX8 reporter 77.3*, EBV LMP1 NFkB 18.4 and aSyn 5UTR inh 23.6.
COc1ccc(C(=O)Nc2ccc(N3CCN(C(=O)c4ccccc4)CC3)cc2)cc1[N+](=O)[O-] was read as Shn3 3UTR inh 22.8, TRPM1 prom inh 9.4, PAX8 reporter 11.5, EBV LMP1 NFkB -1.4 and aSyn 5UTR inh 3.3.
`CCCCC(=O)NC(c1ccc(Cl)cc1Cl)c1ccc2cccnc2c1O` (configuration not stated) gave Shn3 3UTR inh 93.2*, TRPM1 prom inh 44.5, PAX8 reporter 65.6*, EBV LMP1 NFkB 68.7* and aSyn 5UTR inh 91.6*.
`O=C(C1CC1)N1C[C@@H]2N[C@H](C1)C2c1ccc(-c2cccc(F)c2)cc1` (some centres not stated) gave PAX8 reporter 82.7*!.
Screening CC(Cl)C(=O)N1c2ccccc2CCc2ccccc21 (configuration not stated) returned Shn3 3UTR inh 14.9, TRPM1 prom inh -6.1, PAX8 reporter 17.2, EBV LMP1 NFkB 3.2 and aSyn 5UTR inh -15.2.
For C[C@H](O)C#Cc1ccc([C@@H]2[C@@H](CO)N3CCCCN(S(=O)(=O)c4ccccc4)C[C@@H]23)cc1 the results were PAX8 reporter 15.6.
COC(=O)c1ccc(COc2ccc(/C=N/Nc3cccc(C(=O)O)c3)cc2)cc1 was read as Shn3 3UTR inh -36.6, TRPM1 prom inh -18.8, PAX8 reporter -26.1, EBV LMP1 NFkB -6.7 and aSyn 5UTR inh -84.4.
For Cc1ccccc1/C=N/N=C1/NC(=O)CCS1 the results were Shn3 3UTR inh -24.8, TRPM1 prom inh -20.7, PAX8 reporter -73.2, EBV LMP1 NFkB 6.6 and aSyn 5UTR inh 11.4.
COC(=O)c1cc2sccc2n1Cc1ccc(C)cc1 was read as Shn3 3UTR inh 3.4, TRPM1 prom inh -7.8, EBV LMP1 NFkB -6.1 and aSyn 5UTR inh 32.9.
`O=c1cc(-c2ccc(O)c(O)c2)oc2ccc3ccccc3c12` gave Shn3 3UTR inh 78.3, TRPM1 prom inh 88.0*, PAX8 reporter -20.0 and EBV LMP1 NFkB 51.8*.
`Cc1ccc2nc(Cl)c(-c3ccccc3)cc2c1` gave Shn3 3UTR inh -52.4, PAX8 reporter -47.2 and aSyn 5UTR inh 74.2*.
For CCC(C)[C@H]1CNC(=S)N1CCc1cc(C(F)(F)F)cc(C(F)(F)F)c1 (some centres not stated) the results were Shn3 3UTR inh 97.1*, TRPM1 prom inh 4.6, PAX8 reporter 6.4, EBV LMP1 NFkB 6.6 and aSyn 5UTR inh 19.1.
